These results are taken from PubChem BioAssay (NCATS).

Molecules are shown by their SMILES. Several values for one entry are separate records, joined by “and”; a condition that tells them apart may be missing. Identical values can stand only once. Records with an inconclusive call do not appear. Activity calls are given as the source filed them. Calls come from the whole dose curve; as a rule, active = well fitted curve in the direction sought with a large enough effect; inconclusive = small, poorly fitted or top-dose-only effect, or another doubt; inactive = no such curve, though single readings can be large; an effect the other way counts as inactive or inconclusive.

Assay [1] can be described thus: qHTS of pediatric cancer cell lines to identify multiple opportunities for drug repurposing: Primary screen for MG 63 (6-TG R) cells (AID 1347105). Note: nearly all actives have a fitted effect of over 50% in size. Note: potency is the fitted concentration of half-maximal effect. Summed up: (§1)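 Primary screen of approved and investigational compounds on cells in growth media at 37 degrees C, 5% CO2. MIPE set at 11-point and NPC set at 8-point dilutions; viability scored by ATP-based luminescence at 48 hours.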
For orientation: qHTS replaces the single test concentration by a dilution series.

Assay [2] in a line: qHTS of pediatric cancer cell lines to identify multiple opportunities for drug repurposing: Primary screen for control Hh wild type fibroblast cells (AID 1347106). Note: nearly all actives have a fitted effect of over 55% in size. Note: potency is the fitted concentration of half-maximal effect. An outline of the steps:
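Cells (500-1,000/well) in growth media were settled 5 h at 37 degrees C, then given compounds for 48 h. Viability was read as CellTiter-Glo luminescence. Primary runs used MIPE at 11 points (0.78 nM-46 µM) and NPC at 8 points (0.59 nM-46 µM); follow-ups used 11 points.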

Assay [3] in a line: qHTS of pediatric cancer cell lines to identify multiple opportunities for drug repurposing: Primary screen for Rh30 cells (AID 1347107). Note: series mostly up to about 46 µM; nearly all actives have a fitted effect of over 75% in size. An outline of the steps:
(§2)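 Viability after 48 h compound treatment at 37C, 500-1,000 cells/well, read as ATP luminescence with CellTiter-Glo. Primary screens used 11-point (MIPE, 0.78 nM-46 µM) or 8-point (NPC, 0.59 nM-46 µM) final concentrations; follow-up screens used 11-point dilutions.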

Assay [4] in a line: qHTS of pediatric cancer cell lines to identify multiple opportunities for drug repurposing: Primary screen for Rh41 cells (AID 1347108). Note: nearly all actives have a fitted effect of over 70% in size. Note: potency is the fitted concentration of half-maximal effect. An outline of the steps:
as §1

Assay [5] can be described thus: qHTS of pediatric cancer cell lines to identify multiple opportunities for drug repurposing: Primary screen for RD cells (AID 1347104). Note: nearly all actives have a fitted effect of over 55% in size. Note: potency is the fitted concentration of half-maximal effect. Summed up:
as §1

Assay [6] is described as follows: qHTS of pediatric cancer cell lines to identify multiple opportunities for drug repurposing: Confirmatory screen for NB1643 cells (AID 1347109). Note: nearly all actives have a fitted effect of over 45% in size. Note: potency is the fitted concentration of half-maximal effect. An outline of the steps: as §2
The nature of assay [7]: qHTS of pediatric cancer cell lines to identify multiple opportunities for drug repurposing: Confirmatory screen for SK-N-MC cells (AID 1347111).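 Note: cells exposed to compound for 48 h before the readout; nearly all actives have a fitted effect of over 70% in size.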 Note: potency is the fitted concentration of half-maximal effect. Summed up: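 SK-N-MC cells at 500-1,000 cells/well in growth media were pre-incubated 5 h, then exposed to compounds at 11-point dilutions for 48 h at 37 degrees C, 5% CO2. Viability was read as CellTiter-Glo luminescence.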
Assay [8] in a line: qHTS of pediatric cancer cell lines to identify multiple opportunities for drug repurposing: Confirmatory screen for DAOY cells (AID 1347114). Note: nearly all actives have a fitted effect of over 65% in size. Note: potency is the fitted concentration of half-maximal effect. Summed up: (§3)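 Viability measured as metabolically active cells via CellTiter-Glo luminescence following 48 hours of compound exposure, 11-point dilutions in confirmatory testing. 500-1,000 cells/well plated 5 hours before dosing; controls were DMSO and 2.3 µM bortezomib.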

Assay [9] can be described thus: qHTS of pediatric cancer cell lines to identify multiple opportunities for drug repurposing: Confirmatory screen for SJ-GBM2 cells (AID 1347116). Note: nearly all actives have a fitted effect of over 60% in size. Note: potency is the fitted concentration of half-maximal effect. An outline of the steps: as §3
Assay [10] can be described thus: qHTS of pediatric cancer cell lines to identify multiple opportunities for drug repurposing: Confirmatory screen for TC32 cells (AID 1347118). Note: nearly all actives have a fitted effect of over 65% in size. Note: potency is the fitted concentration of half-maximal effect. Summed up:
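Luminescent CellTiter-Glo read-out of metabolically active TC32 cells after 48 h compound exposure. Primary: MIPE 11-point, 0.78 nM–46 µM; NPC 8-point, 0.59 nM–46 µM. Confirmatory: 11-point dilutions.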

Assay [11] in a line: qHTS of pediatric cancer cell lines to identify multiple opportunities for drug repurposing: Confirmatory screen for control Hh wild type fibroblast cells (AID 1347121). Note: nearly all actives have a fitted effect of over 70% in size. Note: potency is the fitted concentration of half-maximal effect. An outline of the steps: as §2
Assay [12] can be described thus: qHTS of pediatric cancer cell lines to identify multiple opportunities for drug repurposing: Confirmatory screen for U-2 OS cells (AID 1347122). Note: nearly all actives have a fitted effect of over 65% in size. Note: potency is the fitted concentration of half-maximal effect. Summed up: as §2
Assay [13] can be described thus: qHTS of pediatric cancer cell lines to identify multiple opportunities for drug repurposing: Confirmatory screen for RD cells (AID 1347124).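 Note: cells exposed to compound for 48 h before viability readout; nearly all actives have a fitted effect of over 65% in size.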 Note: potency is the fitted concentration of half-maximal effect. An outline of the steps:
as §2

The nature of assay [14]: qHTS of pediatric cancer cell lines to identify multiple opportunities for drug repurposing: Confirmatory screen for Rh18 cells (AID 1347125). Note: nearly all actives have a fitted effect of over 55% in size. Note: potency is the fitted concentration of half-maximal effect. Summed up:
as §2

A short description of assay [15]: qHTS of pediatric cancer cell lines to identify multiple opportunities for drug repurposing: Confirmatory screen for Rh30 cells (AID 1347126). Note: nearly all actives have a fitted effect of over 55% in size. Note: potency is the fitted concentration of half-maximal effect. Summed up: as §2
The nature of assay [16]: qHTS of pediatric cancer cell lines to identify multiple opportunities for drug repurposing: Confirmatory screen for BT-12 cells (AID 1347112). Note: nearly all actives have a fitted effect of over 55% in size. Note: potency is the fitted concentration of half-maximal effect. Summed up:
as §2

Assay [17] is described as follows: qHTS of pediatric cancer cell lines to identify multiple opportunities for drug repurposing: Confirmatory screen for LAN-5 cells (AID 1347113). Note: nearly all actives have a fitted effect of over 65% in size. Note: potency is the fitted concentration of half-maximal effect. Summed up:
as §2

Assay [18] can be described thus: qHTS of pediatric cancer cell lines to identify multiple opportunities for drug repurposing: Confirmatory screen for NB-EBc1 cells (AID 1347115). Note: nearly all actives have a fitted effect of over 45% in size. Note: potency is the fitted concentration of half-maximal effect. An outline of the steps: as §2
Assay [19] is described as follows: qHTS of pediatric cancer cell lines to identify multiple opportunities for drug repurposing: Confirmatory screen for MG 63 (6-TG R) cells (AID 1347119). Note: nearly all actives have a fitted effect of over 55% in size. Note: potency is the fitted concentration of half-maximal effect. Summed up: as §2
The nature of assay [20]: qHTS of pediatric cancer cell lines to identify multiple opportunities for drug repurposing: Confirmatory screen for Rh41 cells (AID 1347123). Note: potency is the fitted concentration of half-maximal effect; nearly all actives have a fitted effect of over 60% in size. Summed up:
as §2

Take `COc1cc(F)c(F)c(Nc2ccc(I)cc2F)c1NS(=O)(=O)C1(C[C@H](O)CO)CC1`: the Potency entry in assay [1] and in assay [2] was “inactive” throughout.

For the compound `Cc1cnc(NC(=O)C2=C(O)c3ccccc3S(=O)(=O)N2C)s1`, the Potency entry in assay [1], in assay [2], in [3] and in assay [4] was “inactive” each time.

On to `NC(=O)C1CCCc2c1[nH]c1ccc(Cl)cc21` (centres undefined), for which the Potency result in assay [1] and in assay [2] was “inactive” throughout.

Turning to `CCOC(=O)N[C@@H]1CC[C@@H]2[C@@H](C1)C[C@H]1C(=O)O[C@H](C)[C@H]1[C@@H]2C=Cc1ccc(-c2cccc(F)c2)cn1`, the Potency result in assay [1] and in assay [2] was “inactive” each time.

Consider `CC[C@@H](C)[C@H](NC(=O)[C@H](CC1CCCCC1)NC(=O)c1ccno1)C(=O)N1CCC2(CCc3ccccc32)CC1`, for which the Potency entry in assay [1] and in assay [2] was “inactive” each time.

In the case of `CNC(=O)c1ccccc1Sc1ccc2c(/C=C/c3ccccn3)n[nH]c2c1`, the Potency result in assay [5] and in [3] was “inactive” in each case.

With `Cc1cc(-c2ccc(CC(=O)Nc3ccc(-c4cccnc4)cc3)cc2)ccn1`, the Potency entry in [1] and in [2] was “inactive” in each case.

Take `O=C(O)[C@@H](c1ccc(OCc2ccc3ccccc3n2)cc1)C1CCCC1`: the Potency result in [1] and in assay [2] was “inactive” throughout.

As for `Cc1cc(C=c2sc3nc4ccccc4n3c2=O)c(C)n1-c1ccccc1`, the Potency entry in assay [1] and in assay [2] was “inactive” each time.

As for `CCCS(=O)(=O)Nc1ccc(F)c(C(=O)c2c[nH]c3ncc(Cl)cc23)c1F`, the Potency in assay [5] is 18.7 µM (active). Besides, in assay [4], the Potency result is “inactive”.

With `CCCc1nn(C)c2c(=O)[nH]c(-c3cc(S(=O)(=O)N4CCN(C)CC4)ccc3OCC)nc12`, the Potency result in assay [1], in assay [2] and in assay [3] was “inactive” each time.

Take `Cc1ccc(NC(=O)c2cccc(C(C)(C)C#N)c2)cc1Nc1ccc2ncn(C)c(=O)c2c1`: the Potency result in assay [1] and in assay [2] was “inactive” throughout.

In the case of `COc1cc2c(cc1OC)CN(CCc1ccc(NC(=O)c3cccc4c(=O)c5cccc(OC)c5[nH]c34)cc1)CC2`, the Potency result in assay [1] and in assay [2] was “inactive” throughout.

For the compound `S=C(NCc1ccc2c(c1)OCO2)N1CCN(c2ncnc3c2oc2ccccc23)CC1`, the Potency entry in assay [1], in [2] and in assay [3] was “inactive” in each case.

Turning to `CCn1c(-c2nonc2N)nc2cnc(Oc3cccc(NC(=O)c4ccc(OCCN5CCOCC5)cc4)c3)cc21`, the Potency result in assay [1] and in assay [2] was “inactive” in each case.

Take `Cc1ccccc1C(C(=O)NC1CCCC1)N(C(=O)Cn1cnc2ccccc21)c1cccc(F)c1` (centres undefined): the Potency entry in assay [1], in assay [2] and in assay [3] was “inactive” each time.

As to `CCc1cc(Nc2nccc(-c3c(-c4ccc(OC)c(C(=O)Nc5c(F)cccc5F)c4)nc4ccccn34)n2)c(OC)cc1N1CCC(N2CCN(S(C)(=O)=O)CC2)CC1`, the Potency in assay [1] was 18.7 µM (active).

In the case of `O=C(NOC[C@H](O)CO)c1ccc(F)c(F)c1Nc1ccc(I)cc1F`, the figures for the Potency in assay [5] and in assay [12] were 0.0935 µM (active) and 1.31 µM (active), respectively. Moreover, the Potency result in assay [6], in [7], in [8], in assay [9], in assay [10] and in assay [11] was “inactive” each time. Further, the Potency result in [13], in assay [14] and in assay [15] was “inactive” in each case.

With `O=c1[nH]cnc2[nH]ncc12`, the Potency entry in [1], in [2], in assay [3] and in assay [4] was “inactive” throughout.

In the case of `CCC(=O)N[C@H]1CC[C@H](C(=O)N(C)c2ccc(-c3nc4ccccc4o3)cc2)C1`, the Potency in assay [5] is 3.32 µM (active). Also, the Potency result in assay [3] is “inactive”.

In the case of `CCCc1nc2c(C)cc(-c3nc4ccccc4n3C)cc2n1Cc1ccc(-c2ccccc2C(=O)O)cc1`, the Potency entry in [1], in [2], in [3] and in assay [4] was “inactive” throughout.

In the case of `CCOc1ccn(-c2ccc(F)cc2)c(=O)c1C(=O)Nc1ccc(Oc2ccnc(N)c2Cl)c(F)c1`, the Potency result in assay [5], in [16], in assay [17], in assay [8], in [18] and in assay [11] was “inactive” throughout. The Potency entry in assay [12], in [13] and in assay [15] was “inactive” throughout. The Potency in assay [7] was 9.27 µM (active); in assay [9] it was 14.7 µM (active); in assay [10], 7.37 µM (active); in assay [19], 10.4 µM (active).

`Cc1cccc(-c2[nH]c(C(C)(C)C)nc2-c2ccc3nccnc3c2)n1`: the Potency result in assay [1], in [2] and in assay [3] was “inactive” in each case. The Potency in assay [4] is 2.96 µM (active).

`Cc1csc(NC(=O)c2sc3nc4c(c(C(F)(F)F)c3c2N)CCC4)n1`: in [1], the Potency result was “inactive”. Further, the Potency in [2] is 2.64 µM (active).

Consider `CN1CCN(CCCN2c3ccccc3Sc3ccc(C(F)(F)F)cc32)CC1`, for which the Potency was 26.6 µM (active) and 18.7 µM (active) in [5]; 23.3 µM (active) in assay [6]; 23.3 µM (active) in assay [16]; 18.5 µM (active) in assay [8]; 23.3 µM (active) in assay [19]; 23.3 µM (active) in assay [12]. The Potency was 14.7 µM (active) in [20], 23.3 µM (active) in assay [13] and 20.8 µM (active) in assay [14]. The Potency entry in [3] and in assay [4] was “inactive” throughout.

Turning to `CN[C@@H](C)C(=O)N[C@H]1CCCC[C@H]2CC[C@@H](C(=O)N[C@@H](c3ccccc3)c3cn(CCCCc4ccc(CCCCn5cc([C@@H](NC(=O)[C@@H]6CC[C@@H]7CCCC[C@H](NC(=O)[C@H](C)NC)C(=O)N76)c6ccccc6)nn5)cc4)nn3)N2C1=O`, the Potency result in [1] and in assay [2] was “inactive” each time.

In the case of `C[C@@H]1CN(Cc2ccc(F)cc2)[C@@H](C)CN1C(=O)c1cc2c(C(=O)C(=O)N(C)C)cn(C)c2cc1Cl`, the Potency in assay [5] is 0.833 µM (active); in assay [4], 14.8 µM (active).

Consider `NC[C@H](O)c1ccc(O)c(O)c1`, for which the Potency entry in assay [1], in [2], in assay [3] and in [4] was “inactive” each time.

`O=C(O)CCc1ccc(NCc2cccc(Oc3ccccc3)c2)cc1`: the Potency entry in [1], in assay [2] and in assay [4] was “inactive” in each case.

As for `CCOc1cc(N2CCC(O)CC2)ccc1Nc1ncc2c(n1)N(C)c1ccccc1C(=O)N2C`, the Potency in [1] was 3.72 µM (active); in [4], 2.96 µM (active); in assay [6] it was 16.5 µM (active); in [7], 1.17 µM (active); in assay [10], 0.928 µM (active); in assay [19] it was 4.14 µM (active). Moreover, the Potency result in assay [2] and in assay [11] was “inactive” throughout.

`Fc1ccc(Cl)cc1-c1nc(Nc2ccncc2)c2nccnc2n1`: the Potency entry in [1], in [2], in assay [3] and in assay [4] was “inactive” throughout.

As for `COCC(=O)NCC=Cc1ccc2ncnc(Nc3ccc(Oc4ccc(C)nc4)c(C)c3)c2c1`, the Potency result in assay [1], in assay [2], in assay [9] and in assay [13] was “inactive” each time. The Potency in assay [17] is 42.7 µM (active); in [8], 16.5 µM (active); in assay [18] it was 30.2 µM (active); in assay [10], 26.9 µM (active); in [19], 38 µM (active); in [11], 42.7 µM (active). Moreover, the Potency in [20] was 18.5 µM (active); in assay [15], 2.93 µM (active).

`CCC(C)n1ncn(-c2ccc(N3CCN(c4ccc(OC[C@H]5CO[C@](Cn6cncn6)(c6ccc(Cl)cc6Cl)O5)cc4)CC3)cc2)c1=O` (some centres undefined): the Potency result in assay [1], in [2], in assay [4], in assay [6], in assay [17] and in assay [18] was “inactive” each time. Also, the Potency result in assay [9], in assay [19], in [11], in assay [13], in assay [14] and in assay [15] was “inactive” throughout. The figures for the Potency in [7], in [10] and in assay [20] were 4.65 µM (active), 3.29 µM (active) and 11.7 µM (active), respectively.
